Among the data in PubChem BioAssay are fold change permeability values, retold here.

Each structure is given as a SMILES string. Where “and” joins values, the source holds several entries; their conditions need not be identical. Equal values may be shown once. Where a structure was tested more than once in an assay, its records may differ in their call. Calls of active or inactive are those of the source. Cut-off read from the data, not from the text of the source: active = fold change permeability below about 0.7 or above about 1.3; inactive = in between.

The nature of this assay: modulators of brain endothelial barrier permeability, primary screen, cell-based, FITC-avidin fluorescence, HTS (AID 1963498). Note: test concentration not given here. The note with it: actives lie on both sides.
`CN1C(=O)CCS(=O)(=O)C1c1ccc(Cl)cc1` (stereo unspecified): the fold change permeability was 1.3 (active). Regarding `Nc1ccc(CCN2CCN(c3cccc(C(F)(F)F)c3)CC2)cc1`, the fold change permeability is 1.8 (active). The result for `NC(=O)CI` reads 1.2 (inactive). The result for `CC(=O)OCC1=C(C(=O)[O-])N2C(=O)[C@@H](NC(=O)CCC[C@@H](N)C(=O)[O-])[C@H]2SC1.[Zn+2]` reads 1 (inactive); that for `COC[C@H]1OC(=O)c2coc3c2[C@@]1(C)C1=C(C3=O)C2CCC(=O)[C@@]2(C)C[C@H]1OC(C)=O` (stereo partly specified), 1.7 (active). As to `O=C1CCCN1CC#CCN1CCCC1`, the fold change permeability is 0.8 (inactive). The result for `CCCN(CCC)C1Cc2cc(OC)c(OC)cc2C1` reads 0.8 (inactive).

Regarding `C#CCOC(=O)C1=CCCN(C)C1`, the fold change permeability is 1 (inactive). `CC(C)=CCOc1c2occc2cc2ccc(=O)oc12`: the fold change permeability is 1.5 (active). As for `NCCCP(=O)(O)O`, the fold change permeability is 1.3 (active). As for `CCCCCN(C)CCC(O)(P(=O)(O)O)P(=O)(O)O`, the figure is 1.8 (active); as for `CS(=N)(=O)CC[C@H](N)C(=O)O` (stereo partly specified), 0.8 (inactive); as for `CN1C2C=C(c3sccc3Br)CC1CC2` (stereo unspecified), 0.9 (inactive). Turning to `NC(Cc1cc(O)c(O)cc1O)C(=O)O` (stereo unspecified), the fold change permeability was 0.9 (inactive). As for `C[C@@H](N)Cc1cnc[nH]1`, the figure is 0.9 (inactive); as for `Cc1nccc2c1[nH]c1ccccc12`, 1.2 (inactive); as for `CC(C)(C)c1o[nH]c(=O)c1CC(N)C(=O)O` (stereo unspecified), 1.1 (inactive).

Regarding `Clc1ccc(C(Cn2ccnc2)OCc2csc3c(Cl)cccc23)c(Cl)c1` (stereo unspecified), the fold change permeability is 1.2 (inactive). The result for `CCCN(CCC)CCc1ccc(O)c(O)c1` reads 0.8 (inactive); that for `NC(CCP(=O)(O)O)C(=O)O` (stereo unspecified), 1 (inactive). `CN1[C@H]2C[C@H](OC(=O)[C@H](CO)c3ccccc3)C[C@@H]1[C@@H](O)C2`: the fold change permeability is 0.8 (inactive). The result for `Cn1cnc(CCN)c1` reads 0.9 (inactive); that for `CC(C)C[C@H](NP(=O)(O)O[C@@H]1O[C@@H](C)[C@H](O)[C@@H](O)[C@H]1O)C(=O)N[C@@H](Cc1c[nH]c2ccccc12)C(=O)O`, 1.4 (active).

Turning to `c1ccc2c(c1)OCC(C1=NCCN1)O2` (stereo unspecified), the fold change permeability is 2.1 (active). As to `C=CCN1CC[C@]23c4c5ccc(O)c4O[C@H]2C(=O)CC[C@@]3(O)[C@H]1C5`, the fold change permeability was 1 (inactive).

Take `COc1ccc(CCNCc2ccc(OC)c3ccccc23)cc1`: the fold change permeability was 1.7 (active). As to `CN1CCC(c2c[nH]c3ccc(O)cc23)CC1`, the fold change permeability is 1 (inactive). The result for `Cc1cccc(C)c1NC(=O)CN1CCCC1=O` reads 1 (inactive). As for `O=C(N[C@H]1CN2CCC1CC2)c1c[nH]c2ccsc2c1=O`, the figure is 0.9 (inactive); as for `COc1ccc(Cc2nccc3cc(OC)c(OC)cc23)cc1OC`, 1.2 (inactive); as for `COc1ccc2c(c1OC)C(=O)O[C@H]2[C@@H]1c2cc3c(cc2CCN1C)OCO3`, 1.2 (inactive).

With `CC(=O)NBr`, the fold change permeability was 1 (inactive). As for `CC(C)N(CCC(C(N)=O)(c1ccccc1)c1ccccn1)C(C)C` (stereo unspecified), the figure is 0.9 (inactive) and 1.3 (active).

With `CC(NC(C)(C)C)C(=O)c1cccc(Cl)c1` (stereo unspecified), the fold change permeability was 1 (inactive). The result for `NCC(CP(=O)(O)O)c1ccc(Cl)cc1` (stereo unspecified) reads 1 (inactive); that for `NC(=O)CN1CCCC1=O`, 1.2 (inactive).
